# Measured values: PubChem BioAssay (NCATS)
# Inconclusive results are not listed. Entries that show only a call come without a potency. A number with no mark means an inactive call. Active and inactive are the calls of the source. The call rests on the fitted dose curve; in most records, active means well fitted curve in the direction sought with a large enough effect; inconclusive means small, poorly fitted or top-dose-only effect, or another doubt; inactive means no such curve, though single readings can be large; an effect the other way counts as inactive or inconclusive.
# Assays:
# [1] = system: Zika virus NS2B-NS3 protease (unlinked); assay: Optimization of GU AMC qHTS for Zika virus inhibitors: Unlinked NS2B-NS3 protease assay (AID 1347151); conditions: recombinant ZIKV NS2B-NS3 protease, fluorogenic AMC substrate; series mostly up to 52.5 µM; further: nearly all actives have a fitted effect of over 80% in size
# Summary of the method: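 Noncovalent complex of NS2B hydrophilic domain and NS3 protease domain, 25 nM final, in 10 mM Tris-HCl pH 8.0, 0.01% Tween 20. AMC fluorescence change over 15 min at room temperature was fitted to a 4-parameter Hill equation.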
# [2] = system: Zika virus NS2B-NS3 protease; assay: Primary screen GU AMC qHTS for Zika virus inhibitors (AID 1347154); conditions: Zika NS2B-NS3 unlinked protease, AMC fluorogenic substrate; series mostly up to 54.1 µM; further: nearly all actives have a fitted effect of over 70% in size; further: potency means the concentration at half of the fitted maximal effect
# Summary of the method: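 Unlinked Zika NS2B hydrophilic domain/NS3 protease domain noncovalent complex (25 nM final) in 10 mM Tris-HCl pH 8.0, 0.01% Tween 20, with AMC peptide substrate. Fluorescence (ex 340, em 450 nm) change over 15 min, room temperature; percent inhibition fitted to 4-parameter Hill equation.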
# [3] = system: Zika virus NS2B-NS3 protease (unlinked complex); assay: Confirmatory screen GU AMC qHTS for Zika virus inhibitors (AID 1347153); conditions: Recombinant NS2B-NS3 protease, AMC substrate fluorescence; series mostly up to 57.1 µM; further: nearly all actives have a fitted effect of over 70% in size
# Summary of the method: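 Unlinked enzyme 25 nM, Tris pH 8.0/0.01% Tween 20; cpd 15 min RT, dark; + AMC substrate 10 µM (Km 18.3 µM); 340/450 nm read at t0 and 15 min; % inhibition → 4-param fit.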
# [4] = Confirmatory screen NINDS Rhodamine qHTS for Zika virus inhibitors (AID 1347161); conditions: purified enzyme assay, Rhodamine110 substrate fluorescence, 15 min; series mostly up to 114 µM; further: potency means the concentration at half of the fitted maximal effect; nearly all actives have a fitted effect of over 60% in size
# Summary of the method: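 Each compound, titrated, sat 15 min with 25 nM linked protease before 1.5 microM Rhodamine110 substrate went in. Fluorescence gain over the next 15 min, in pH 8.0 Tris with Tween 20, gave Hill-fitted curves.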
structure (smiles),measurement,setting,value
C[C@]12CC[C@@H]3c4ccc(O)cc4CC[C@H]3[C@@H]1CC[C@@H]2O,Potency,[1],inactive
same,Potency,[2],inactive
Nc1nc2ncc(CNc3ccc(C(=O)N[C@@H](CCC(=O)O)C(=O)O)cc3)nc2c(=O)[nH]1,Potency,[3],inactive
same,Potency,[2],18.1 µM (active)
same,Potency,[4],55.3 µM (active)
CCOc1ccc(NC(=O)CC(C)O)cc1 (stereo unspecified),Potency,[2],inactive
NC(CO)(CO)CO,Potency,[2],inactive
COc1cc2c(cc1OC)C(C(C(=O)N(CCc1ccc(OC)c(OC)c1OC)CCc1ccc(OC)c(OC)c1OC)c1ccccc1)=NCC2 (stereo unspecified),Potency,[2],inactive
COc1ccc(/C=C/C(=O)c2ccc(OC)cc2OC)cc1,Potency,[2],inactive
CN(C)CCOc1ccccc1Cc1ccccc1,Potency,[2],inactive
CC(=O)c1ccc2c(c1)N(CCCN1CCC(CCO)CC1)c1ccccc1S2,Potency,[2],inactive
O=c1[nH]c(=O)n([C@H]2C[C@H](O)[C@@H](CO)O2)cc1C(F)(F)F,Potency,[2],inactive
CCCCCCCCCCCCCCCCCC(=O)OCC(O)CO (stereo unspecified),Potency,[2],inactive
CCN(CCCCOC(=O)c1ccc(OC)c(OC)c1)C(C)Cc1ccc(OC)cc1 (stereo unspecified),Potency,[2],inactive
CC1=C(C(=O)O)N2C(=O)[C@@H](NC(=O)[C@H](N)c3ccc(O)cc3)[C@H]2SC1,Potency,[2],inactive
COc1cc2c(cc1OC)[C@@H]1CC(=O)[C@@H](CC(C)C)CN1CC2,Potency,[2],inactive
COc1cc(C(=S)N2CCOCC2)cc(OC)c1OC,Potency,[2],inactive
C[C@]12C=CC(=O)C=C1CC[C@@H]1[C@@H]2[C@@H](O)C[C@@]2(C)[C@H]1CC[C@]2(O)C(=O)CO,Potency,[2],inactive
NC[C@H]1O[C@H](O[C@H]2[C@H](O[C@@H]3O[C@H](CO)[C@@H](O)[C@H]3O)C(O)[C@H](N)C[C@@H]2N)[C@H](N)[C@@H](O)[C@@H]1O (stereo partly specified),"activity change, negative = inhibition",[2],-1.02% [at 6.83 µM]
CC(=O)OCC(=O)[C@@]12OC(C)(C)O[C@@H]1C[C@H]1[C@@H]3C[C@H](F)C4=CC(=O)C=C[C@]4(C)[C@@]3(F)[C@@H](O)C[C@@]12C,Potency,[2],inactive
Clc1ccc2c(c1)CCc1cccnc1C2=C1CCNCC1,Potency,[2],inactive
COc1cc(/C=C/C(=O)O[C@H]2CC[C@]34C[C@]35CC[C@]3(C)[C@@H]([C@H](C)CCC=C(C)C)CC[C@@]3(C)[C@@H]5CC[C@H]4C2(C)C)ccc1O,Potency,[2],inactive
CC(C)NC[C@@H](O)COc1cccc2ccccc12,Potency,[2],inactive
C[C@]12C=CC(=O)C=C1[C@@H](F)C[C@@H]1[C@@H]2[C@@H](O)C[C@@]2(C)[C@H]1CC[C@]2(O)C(=O)CO,Potency,[2],inactive
CCOC(=O)c1cccc(N)c1,Potency,[2],inactive
CC(O)(P(=O)(O)O)P(=O)(O)O,Potency,[2],inactive
Cc1c(F)c(N2CCNC(C)C2)cc2c1c(=O)c(C(=O)O)cn2C1CC1 (stereo unspecified),Potency,[2],inactive
C[C@@H]1CN(CCCn2c3ccccc3c3ccccc32)C[C@H](C)N1,Potency,[2],inactive
O=C(Nc1ccc(Cl)c(Cl)c1)C1CC1,Potency,[2],inactive
C#C[C@]1(O)CC[C@H]2[C@@H]3CCC4=CC(=O)CC[C@@H]4[C@H]3CC[C@@]21C,Potency,[2],inactive
CCN(CC)C(=O)N1CCN(C)CC1,Potency,[2],inactive
